Assay [1] in a line: A CellTox Green Cytotoxicity Assay to monitor cytotoxicity in HepG2 cells - 0 hour (AID 1224882). Also: nearly all actives have a fitted effect of over 35% in size. The gist of the method:
(§1)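 Fluorescent DNA-binding dye, 600 HepG2 cells/well, 5 h preincubation then compound in DMSO; same plates read at 0–40 h, 37 C.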

The nature of assay [2]: A CellTox Green Cytotoxicity Assay to monitor cytotoxicity in HepG2 cells - 32 hour (AID 1224883). Also: nearly all actives have a fitted effect of over 50% in size. Also: potency is read from the fitted curve at half-maximal effect. The gist of the method: as §1
Assay [3] can be described thus: A CellTox Green Cytotoxicity Assay to monitor cytotoxicity in HEK293 cells - 8 hour (AID 1224884). Also: nearly all actives have a fitted effect of over 35% in size. Also: potency is read from the fitted curve at half-maximal effect. The gist of the method: (§2)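 Homogeneous no-lysis format: HEK293 cell suspension mixed with CellTox Green reagent, seeded, incubated 5 h at 37 C/5% CO2, then dosed by pintool with compound in DMSO.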
Assay [4] is described as follows: qHTS RealTime-Glo MT Cell Viability Assay in HepG2 cells - 16 hour (AID 1224885). Also: nearly all actives have a fitted effect of over 50% in size. Also: potency is read from the fitted curve at half-maximal effect. The gist of the method:
(§3)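 Luminescence read-out: viable HepG2 cells reduce a prosubstrate to a NanoLuc substrate, giving a signal proportional to live cell number. Reads taken at 0, 8, 16, 24, 32 and 40 h of compound exposure at 37 C.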

Assay [5] is described as follows: A CellTox Green Cytotoxicity Assay to monitor cytotoxicity in HEK293 cells - 16 hour (AID 1224888). Also: nearly all actives have a fitted effect of over 35% in size. Also: potency is read from the fitted curve at half-maximal effect. Put shortly:
as §2

A short description of assay [6]: A CellTox Green Cytotoxicity Assay to monitor cytotoxicity in HepG2 cells - 8 hour (AID 1224890). Also: nearly all actives have a fitted effect of over 45% in size. Also: potency is read from the fitted curve at half-maximal effect. The gist of the method: as §1
Assay [7] in a line: qHTS RealTime-Glo MT Cell Viability Assay in HEK293 cells - 24 hour (AID 1224886). Also: nearly all actives have a fitted effect of over 50% in size. Also: potency is read from the fitted curve at half-maximal effect. The gist of the method: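 Nonlytic real-time viability readout: viable cells convert prosubstrate to NanoLuc substrate, giving luminescence proportional to live cell number. HEK293, 600 cells/well, compound added after 5 h, continuous culture at 37 C.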
(In qHTS, concentration-response curves come from the screen itself.)

The nature of assay [8]: qHTS RealTime-Glo MT Cell Viability Assay in HEK293 cells - 8 hour (AID 1224887). Also: nearly all actives have a fitted effect of over 50% in size. Also: potency is read from the fitted curve at half-maximal effect. The gist of the method:
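Measured as luminescence from the same continuously cultured HEK293 wells at successive time points (0, 8, 16, 24, 32, 40 h) after compound addition. Reagent present from seeding; dosing at 5 h; incubation 37 C.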

Assay [9] in a line: qHTS RealTime-Glo MT Cell Viability Assay in HepG2 cells - 0 hour (AID 1224889). Also: nearly all actives have a fitted effect of over 50% in size. Also: potency is read from the fitted curve at half-maximal effect. Put shortly:
as §3

Assay [10] is described as follows: qHTS assay to identify small molecule antagonists of the estrogen receptor alpha (ER-alpha) signaling pathway using the BG1 cell line in the presence of 0.1 nM 17-beta-estradiol - cell viability counter screen (AID 1259241). Also: nearly all actives have a fitted effect of over 40% in size. Also: potency is read from the fitted curve at half-maximal effect. Put shortly:
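Live-cell protease activity (CellTiter-Fluor fluorescence, 30 min) was read in the same wells after VM7Luc4E2 cells had been exposed to compounds with 0.1 nM 17beta-estradiol for 22 hr at 37C.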

Each structure is given as a SMILES string. Inconclusive results are not listed. Active and inactive are the calls of the source. Calls follow the shape of the dose curve; as a rule, active = well fitted curve in the direction sought with a large enough effect in the repeat runs; inconclusive = weak or mixed curves; inactive = no such curve, though single readings can be large; an effect the other way counts as inactive or inconclusive.

Regarding `CC(c1ccc(O)cc1)(c1ccc(O)cc1)c1ccc(O)cc1`, the Potency entry in assay [1], in assay [2], in [3], in assay [4], in assay [5] and in [6] was “inactive” each time.

As for `C=CC[C@]1(O)CC[C@H]2[C@@H]3CCC4=CC(=O)CCC4=C3C=C[C@@]21C`, the Potency result in assay [1], in assay [2], in [3], in [5] and in assay [6] was “inactive” each time. Also, the Potency in assay [7] is 19 µM (active).

With `O=C(O)c1ccccc1C(=O)Nc1cccc2ccccc12`, the Potency entry in assay [1], in assay [2], in assay [3], in assay [4], in [8] and in assay [5] was “inactive” in each case. The Potency result in assay [9], in assay [6] and in assay [10] was “inactive” throughout.

In the case of `CCOP(=S)(OCC)Oc1cc(Cl)c(Br)cc1Cl`, the Potency entry in assay [1], in assay [2], in [3], in [4], in [8] and in assay [5] was “inactive” in each case. Further, the Potency result in assay [9], in [6] and in assay [10] was “inactive” in each case.

Take `COP(=S)(OC)Oc1cc(Cl)c(I)cc1Cl`: the Potency entry in assay [1], in assay [2], in [3], in assay [4], in assay [7] and in assay [9] was “inactive” in each case. The Potency result in [6] and in assay [10] was “inactive” each time.

For `II`, the Potency result in assay [1], in [7] and in assay [10] was “inactive” throughout. Moreover, the Potency in [2] is 38.9 µM (active); in assay [3], 34.7 µM (active); in assay [4] it was 27.5 µM (active); in [5], 38.9 µM (active); in assay [6] it was 38.9 µM (active).

For the molecule `CCOC(=O)[C@]1(c2ccccc2)Oc2ccccc2[C@@H]1N`, the Potency entry in [1], in assay [2], in [3], in assay [4], in [5] and in assay [9] was “inactive” throughout. In addition, the Potency result in assay [6] and in assay [10] was “inactive” throughout.

For `N#CCC#N`, the Potency result in assay [1], in assay [2], in assay [3], in [4], in [9] and in assay [6] was “inactive” each time. Also, in assay [10], the Potency result is “inactive”.

As for `Cc1ccccc1C(=O)Nc1cccc(OC(C)C)c1`, the Potency entry in assay [1], in assay [2], in assay [3], in assay [4], in assay [8] and in assay [5] was “inactive” in each case. The Potency entry in [9] and in [10] was “inactive” in each case.

With `O=C(O)C1(c2ccc3c(c2)OC[C@H](Cc2ccc(-c4ccccc4)cc2)[C@H]3O)CCCC1`, the Potency result in assay [1], in assay [4], in [9], in assay [6] and in assay [10] was “inactive” throughout. Also, the Potency is 43.6 µM (active) in [2] and 19.5 µM (active) in assay [3].

Regarding `CCOP(=S)(OCC)SCn1nnc2ccccc2c1=O`, the Potency result in assay [1], in [2], in assay [3], in assay [5] and in [6] was “inactive” throughout. In addition, the Potency in assay [7] is 21.9 µM (active); in assay [8], 21.9 µM (active); in [9], 24.5 µM (active).

On to `BrCC(Br)C1CCC(Br)C(Br)C1` (stereo unspecified), for which the Potency entry in [1], in [2], in assay [3], in [4], in assay [5] and in assay [9] was “inactive” throughout. For the same molecule, the Potency entry in assay [6] and in assay [10] was “inactive” throughout.

Regarding `O=C(CBr)OCc1ccccc1`, the Potency result in assay [1], in assay [2], in assay [3], in assay [4], in assay [5] and in [9] was “inactive” throughout. Besides, the Potency result in assay [6] and in [10] was “inactive” each time.

Turning to `NNC(=O)c1cccnc1`, the Potency result in assay [1], in assay [2], in [3], in [4], in assay [7] and in assay [9] was “inactive” in each case. Further, the Potency entry in assay [6] and in assay [10] was “inactive” throughout.

For `O=[N+]([O-])c1ccc(F)c([N+](=O)[O-])c1`, the Potency entry in assay [1], in [2], in assay [3], in assay [4], in assay [5] and in assay [9] was “inactive” each time. The Potency entry in [6] was “inactive”. The Potency in assay [10] is 17.4 µM (active).

As for `CCCC(Cn1cncn1)c1ccc(Cl)cc1Cl` (stereo unspecified), the Potency entry in assay [1], in assay [3], in [5], in assay [9], in [6] and in assay [10] was “inactive” in each case. Also, the Potency in [2] is 49 µM (active); in assay [7], 21.9 µM (active).

With `CN1C(=O)C(O)N=C(c2ccccc2)c2cc(Cl)ccc21` (stereo unspecified), the Potency result in assay [1], in assay [2], in [3], in assay [4], in assay [8] and in assay [5] was “inactive” each time. The Potency entry in [9], in assay [6] and in [10] was “inactive” each time.

For the molecule `CC(C)=CCOc1c2occc2cc2ccc(=O)oc12`, the Potency result in [1], in assay [2], in assay [3], in [7], in assay [8] and in [5] was “inactive” throughout. The Potency result in [9] and in [10] was “inactive” each time.

Take `CC(C)(CCl)C(=O)Cl`: the Potency result in [1], in assay [2], in assay [3], in assay [4], in assay [7] and in assay [9] was “inactive” in each case. In addition, the Potency entry in assay [6] and in assay [10] was “inactive” each time.

Take `CC1Sc2c(C(=O)O)c(=O)c3cc(F)c(N4CCNCC4)cc3n21` (stereo unspecified): the Potency entry in assay [1], in assay [2], in assay [3], in assay [4], in [7] and in assay [9] was “inactive” in each case. The Potency entry in [6] and in [10] was “inactive” throughout.

For the molecule `CN(C)c1ccc(N(C)C)cc1`, the Potency entry in assay [1], in assay [2], in assay [3], in assay [4], in assay [5] and in [9] was “inactive” each time. In addition, the Potency result in assay [6] is “inactive”. Further, the Potency in [8] was 34.8 µM (active); in assay [10] it was 61.3 µM (active).
